Test results published in PubChem BioAssay (NCATS).
Unmarked numbers belong to inactive results. Results filed as inconclusive are left out. The source made the active and inactive calls. Unless noted, calls follow the shape of the dose curve; as a rule, active = well fitted curve in the direction sought with a large enough effect; inconclusive = small, poorly fitted or top-dose-only effect, or another doubt; inactive = no such curve, though single readings can be large; an effect the other way counts as inactive or inconclusive.

Experiments:
[1] = target: Lysosomal acid glucosylceramidase (Homo sapiens) (UniProt P04062); assay: Glucocerebrosidase-p2 (AID 348; in the data active = potency below about 10 µM; also: potency is read from the fitted curve at half-maximal effect); settings: purified GBA, blue fluorogenic substrate, 40 min
Summary of the method: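 Compounds titrated from 0.6 nM upwards against 0.2 nM enzyme in pH 5.9 citric acid/KH2PO4, taurocholate, tween-20; blue fluorogenic substrate 80 uM, 40 min room temperature, stopped and read Ex 365/Em 440 for AC50.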

[2] = AP1 Signaling Pathway (AID 357; active = well fitted curve in either direction with a large enough effect, not every such curve was filed as active;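 also: ME-180 reporter cells stimulated with EGF at its EC50 level; % is scaled to controls: 0 for no effect and ±100 for the full control effect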); settings: ME-180 AP-1-bla reporter, EGF-induced, beta-lactamase ratio, 5 h; at 7.69 µM (top of the series) unless noted
Summary of the method: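 Modulation of EGF-driven AP-1 transcription was assessed with a beta-lactamase reporter in ME-180 cells. Compound and EC50 EGF were co-incubated 5 hours at 37 °C before 2.5-hour CCF4 loading at room temperature and dual-emission reading.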

[3] = target: Cytochrome P450 1A2 (Homo sapiens) (UniProt P05177); assay: p450-cyp1a2 (AID 410; calls by dose curve; also: potency is read from the fitted curve at half-maximal effect); settings: recombinant CYP1A2, luciferin-ME demethylation, luminescence; series mostly up to 57 µM
Summary of the method: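 Human CYP1A2 (20nM) demethylated Luciferin-ME at its Km (100uM) in 100mM KPO4. After 10 min compound preincubation, NADPH regeneration ran the reaction 60 min at room temperature. Luciferin was read by luminescence, normalized to 57 uM furafylline.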

[4] = NFAT Signaling Pathway (AID 444; active = well fitted curve in either direction with a large enough effect, not every such curve was filed as active;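 also: carbachol stimulus at about its EC50 of 1 µM final; % is scaled to controls: 0 for no effect and ±100 for the full control effect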); settings: Jurkat NFAT-bla M1, carbachol, beta-lactamase ratio, 5 h; at 7.69 µM (top of the series) unless noted
Summary of the method: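 Jurkat cells with NFAT-driven β-lactamase reporter and co-expressed M1 receptor, stimulated with carbachol (final 1 uM, ~EC50), compound titration, 5 h at 37 °C. CCF4 loaded 1 h at RT; 460/530 nm ratio gave %activity and AC50.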

[5] = Stat Signaling Pathway (AID 446; active = well fitted curve in either direction with a large enough effect, not every such curve was filed as active;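 also: ME-180 cervical cancer cells given 40 pM IL-6 alongside compound; SIE-controlled beta-lactamase reporter measured as 460/530 nm FRET emission ratio; % is scaled to controls: 0 for no effect and ±100 for the full control effect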); settings: ME-180 SIE beta-lactamase reporter, IL-6 stimulated, 5 h; at 7.69 µM (top of the series) unless noted
Summary of the method: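 ME-180 SIE-bla cells; overnight plating; cpd + IL-6 40 pM, 5 h, 37 C; LiveBLAzer 2.5 h RT; 460/530 nm emission ratio. Normalized to 300 pM IL-6 and 125 nM JAK inhibitor controls.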

[6] = target: Glucocorticoid receptor (Homo sapiens) (UniProt P04150); assay: GR-GFP Redistribution (AID 450;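 active = compounds whose dose series gives a full or clear partial fitted curve of increased nuclear translocation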; also: potency is read from the fitted curve at half-maximal effect); settings: U2OS GR-GFP nuclear translocation, laser cytometry, 2 h
[7] = target: Glucocorticoid receptor (Homo sapiens) (UniProt P04150); assay: GR-EFC Redistribution (AID 451; calls by dose curve; also: potency is read from the fitted curve at half-maximal effect); settings: CHO-K1 GR-EFC translocation, beta-gal luminescence, 2 h
Summary of the method: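 CHO-K1 cells expressing nuclear EA and GR-ED fragments of b-gal; compounds titrated up to 46 uM final, 2 h at 37 C. GR nuclear translocation read as complemented b-gal luminescence after 1 h RT detection.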

[8] = target: Mitogen-activated protein kinase 10 (Mus musculus) (UniProt Q61831); assay: JNK3 AlphaScreen Assay (AID 530; active = well fitted curve in either direction with a large enough effect, not every such curve was filed as active;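 also: kinase came from lysate of stimulated human HepG2 cells; signal reports phosphorylation of biotinylated GST-cJun 1-79 at Ser73 with 10 µM ATP; % is scaled to controls: 0 for no effect and ±100 for the full control effect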); settings: JNK3 lysate, c-Jun phosphorylation; series mostly up to 57.1 µM
Summary of the method: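 qHTS format: compounds tested as titrations against IL-1beta/TNF-alpha-activated HepG2 lysate JNK3 with biotin-GST-cJun substrate and 10 uM ATP at room temperature. Loss of anti-phospho-cJun AlphaScreen signal indicates inhibition.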

[9] = target: 3',5'-cyclic-AMP phosphodiesterase 4B (Homo sapiens) (UniProt Q07343); assay: qHTS Assay for Inhibitors of PDE-IV (AID 607; active = well fitted activation curve with a large enough effect in the main read-out, with a control signal flat, not every such curve was filed as active; also: potency is read from the fitted curve at half-maximal effect); settings: HEK293 ACTOne CNG channel cells, membrane potential fluorescence; series mostly up to 22.9 µM
Summary of the method: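 ACTOne HEK293 cells carry a modified cAMP-gated CNG channel and express endogenous PDE4; plated 1000 cells/well, compounds up to 22.9 uM final. Membrane-potential dye fluorescence (ex 535/em 590) was read; parental cells received 10 uM forskolin + 100 uM RO 20-1724.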

[10] = target: Dual specificity protein kinase CLK4 (Homo sapiens) (UniProt Q9HAZ1); assay: qHTS Assay for Inhibitors of CDC-like Kinase 4 (Kinase-Glo Assay) (AID 1770); settings: recombinant Clk4, Kinase-Glo ATP depletion luminescence; series mostly up to 66.7 µM; also: nearly all actives have a fitted effect of over 65% in size; also: potency is read from the fitted curve at half-maximal effect
Summary of the method: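 25 nM Clk4 with 100 uM RS repeat peptide and 1 uM ATP (final) in Tris pH7.5, 10 mM MgCl2, 4.5 h at room temperature. Remaining ATP measured by Kinase-Glo luciferase luminescence.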

[11] = target: Dual specificity protein kinase CLK4 (Homo sapiens) (UniProt Q9HAZ1); assay: qHTS Assay for Inhibitors of CDC-like Kinase 4 (ADP-Glo Assay) (AID 1771); settings: recombinant CLK4, ADP-Glo luminescence; series mostly up to 80 µM; also: nearly all actives have a fitted effect of over 70% in size; also: potency is read from the fitted curve at half-maximal effect
Summary of the method: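 Clk4 (25 nM) was incubated 1 hr at room temperature with 100 uM RS repeat peptide and 1 uM ATP in buffer with 2 mM MgCl2, 0.5 mM EGTA, 2.5 mM DTT. ADP formed was quantified by ADP-Glo luminescence.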

[12] = target: Ubiquitin carboxyl-terminal hydrolase 1 (Homo sapiens) (UniProt O94782); assay: Inhibitors of USP1/UAF1: Pilot qHTS (AID 504865); settings: purified USP1/UAF1, Ub-rhodamine cleavage fluorescence; series mostly up to 54.9 µM;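 also: rhodamine fluorescence freed from ubiquitin-rhodamine substrate followed over time; top concentration of the series differs between compounds; % is scaled to controls: 0 for no effect and ±100 for the full control effect; nearly all actives have a fitted effect of over 35% in size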
Summary of the method: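 USP1/UAF1 complex at 1 nM preincubated 15 min at room temperature with compound, then Ub-Rho substrate added at 150 nM final. Fluorescence (480/540 nm) read kinetically in 50 mM HEPES pH 7.8, 0.5 mM EDTA, 1 mM TCEP, 0.1 mg/ml BSA, 0.01% Tween-20.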

[13] = Primary qHTS for small molecule stabilizers of the endoplasmic reticulum resident proteome: Secreted ER Calcium Modulated Protein (SERCaMP) assay (AID 1508630); settings: SH-SY5Y GLuc-SERCaMP (Gaussia luciferase released on ER calcium loss) secretion, thapsigargin, luminescence; series mostly up to 38.4 µM; also: % is scaled to controls: 0 for no effect and ±100 for the full control effect
Summary of the method: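 GLuc-SERCaMP-expressing SH-SY5Y cells, pretreated 16 h with compound, are challenged with thapsigargin to empty ER calcium stores; after 4 h, coelenterazine is added directly to the medium and luminescence is imaged.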

[14] = target: Cytochrome P450 3A4 (Homo sapiens) (UniProt P08684); assay: qHTS Assay for Inhibitors and Substrates of Cytochrome P450 3A4 (AID 884); settings: recombinant CYP3A4, Luciferin-PPXE luminescence; series mostly up to 57.1 µM; also: potency is read from the fitted curve at half-maximal effect; nearly all actives have a fitted effect of over 50% in size
Summary of the method: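 20 nM human CYP3A4 with 25 uM Luciferin-PPXE (at KM) in 200 mM KPO4, preincubated 10 min with compound; NADPH regeneration started a 60 min RT reaction. Luciferin detected by luminescence, normalized to 57 uM ketoconazole as full inhibition.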

[15] = target: Cytochrome P450 3A4 (Homo sapiens) (UniProt P08684); assay: qHTS Assay for Activators of Cytochrome P450 3A4 (AID 885); settings: recombinant CYP3A4, Luciferin-PPXE luminescence, 60 min; series mostly up to 57.1 µM; also: nearly all actives have a fitted effect of over 65% in size
Summary of the method: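 20nM CYP3A4 + 25uM Luciferin-PPXE (=KM), 200mM KPO4; cpd 10 min RT; NADPH regen, 60 min RT; stop w/ detection buffer, 20 min; luminescence. Normalized to 57 uM ketoconazole.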

Sequence of Ubiquitin carboxyl-terminal hydrolase 1 (Homo sapiens) (O94782 whole entry, looked up): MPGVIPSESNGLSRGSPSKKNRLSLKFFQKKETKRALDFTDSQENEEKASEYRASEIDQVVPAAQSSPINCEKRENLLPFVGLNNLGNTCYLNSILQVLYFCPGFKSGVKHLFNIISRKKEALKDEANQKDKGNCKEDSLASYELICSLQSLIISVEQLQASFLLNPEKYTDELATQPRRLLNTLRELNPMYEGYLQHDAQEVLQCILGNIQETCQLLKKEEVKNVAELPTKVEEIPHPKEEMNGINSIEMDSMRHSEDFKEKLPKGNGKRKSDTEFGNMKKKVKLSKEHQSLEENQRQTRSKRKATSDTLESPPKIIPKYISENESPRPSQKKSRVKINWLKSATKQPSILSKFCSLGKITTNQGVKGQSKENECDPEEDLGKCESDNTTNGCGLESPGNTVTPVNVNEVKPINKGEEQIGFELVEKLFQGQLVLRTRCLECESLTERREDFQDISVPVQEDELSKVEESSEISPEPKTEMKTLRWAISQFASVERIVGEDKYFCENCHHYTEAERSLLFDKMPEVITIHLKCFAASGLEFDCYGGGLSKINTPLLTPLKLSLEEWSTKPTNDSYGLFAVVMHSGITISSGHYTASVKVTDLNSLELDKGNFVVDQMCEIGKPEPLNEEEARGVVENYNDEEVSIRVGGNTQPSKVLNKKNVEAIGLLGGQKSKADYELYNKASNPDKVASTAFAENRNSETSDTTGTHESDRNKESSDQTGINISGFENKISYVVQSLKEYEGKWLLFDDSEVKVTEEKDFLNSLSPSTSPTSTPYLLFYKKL
Sequence of Lysosomal acid glucosylceramidase (Homo sapiens) (P04062 whole entry, looked up): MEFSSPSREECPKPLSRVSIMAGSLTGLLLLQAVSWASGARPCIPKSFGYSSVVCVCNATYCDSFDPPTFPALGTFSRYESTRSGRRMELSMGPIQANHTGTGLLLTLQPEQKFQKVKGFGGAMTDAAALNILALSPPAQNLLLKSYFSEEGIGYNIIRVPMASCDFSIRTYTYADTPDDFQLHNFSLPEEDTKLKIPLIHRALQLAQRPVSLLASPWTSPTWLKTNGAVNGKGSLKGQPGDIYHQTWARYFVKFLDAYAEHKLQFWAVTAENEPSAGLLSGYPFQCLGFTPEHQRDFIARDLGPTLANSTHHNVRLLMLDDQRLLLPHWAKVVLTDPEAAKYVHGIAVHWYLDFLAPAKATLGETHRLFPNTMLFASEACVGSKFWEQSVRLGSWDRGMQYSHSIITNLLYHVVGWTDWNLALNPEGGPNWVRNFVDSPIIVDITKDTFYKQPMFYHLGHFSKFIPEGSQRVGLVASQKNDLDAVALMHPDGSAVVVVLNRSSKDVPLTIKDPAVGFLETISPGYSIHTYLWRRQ
Sequence of Cytochrome P450 3A4 (Homo sapiens) (P08684 whole entry, looked up): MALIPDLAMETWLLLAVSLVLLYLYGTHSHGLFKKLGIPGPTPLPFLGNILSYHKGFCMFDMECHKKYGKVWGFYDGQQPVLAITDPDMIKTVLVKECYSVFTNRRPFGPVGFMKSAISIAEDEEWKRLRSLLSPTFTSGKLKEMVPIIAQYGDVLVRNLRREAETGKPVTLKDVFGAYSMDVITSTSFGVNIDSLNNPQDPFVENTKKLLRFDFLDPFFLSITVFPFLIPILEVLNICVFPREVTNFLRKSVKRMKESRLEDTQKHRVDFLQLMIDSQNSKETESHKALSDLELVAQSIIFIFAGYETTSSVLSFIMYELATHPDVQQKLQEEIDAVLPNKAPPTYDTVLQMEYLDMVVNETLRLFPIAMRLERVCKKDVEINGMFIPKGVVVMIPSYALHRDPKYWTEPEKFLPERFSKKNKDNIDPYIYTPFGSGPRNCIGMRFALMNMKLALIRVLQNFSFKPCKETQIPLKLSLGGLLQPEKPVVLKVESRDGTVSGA
Sequence of Glucocorticoid receptor (Homo sapiens) (P04150 whole entry, looked up, the tested form may be a part): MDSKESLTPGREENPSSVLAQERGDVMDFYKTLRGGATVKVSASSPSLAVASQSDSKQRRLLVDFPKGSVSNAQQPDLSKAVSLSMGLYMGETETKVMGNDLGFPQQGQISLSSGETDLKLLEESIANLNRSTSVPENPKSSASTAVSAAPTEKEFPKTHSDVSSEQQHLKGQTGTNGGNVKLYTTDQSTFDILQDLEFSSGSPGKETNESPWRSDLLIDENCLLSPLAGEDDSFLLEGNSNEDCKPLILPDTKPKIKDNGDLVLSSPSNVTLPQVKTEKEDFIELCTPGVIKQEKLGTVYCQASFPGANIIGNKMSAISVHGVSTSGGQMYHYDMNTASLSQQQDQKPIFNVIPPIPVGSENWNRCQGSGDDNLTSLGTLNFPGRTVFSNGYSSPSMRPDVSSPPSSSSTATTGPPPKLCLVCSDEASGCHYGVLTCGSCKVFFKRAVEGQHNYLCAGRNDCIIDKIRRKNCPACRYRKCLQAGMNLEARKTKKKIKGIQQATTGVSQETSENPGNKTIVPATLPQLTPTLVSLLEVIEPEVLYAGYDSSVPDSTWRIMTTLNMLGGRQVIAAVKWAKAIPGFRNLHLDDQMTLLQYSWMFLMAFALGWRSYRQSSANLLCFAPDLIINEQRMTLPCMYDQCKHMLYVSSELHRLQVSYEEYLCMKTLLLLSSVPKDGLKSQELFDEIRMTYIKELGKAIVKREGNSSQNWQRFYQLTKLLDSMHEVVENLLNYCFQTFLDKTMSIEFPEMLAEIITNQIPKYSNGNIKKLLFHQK
Sequence of 3',5'-cyclic-AMP phosphodiesterase 4B (Homo sapiens) (Q07343 whole entry, looked up): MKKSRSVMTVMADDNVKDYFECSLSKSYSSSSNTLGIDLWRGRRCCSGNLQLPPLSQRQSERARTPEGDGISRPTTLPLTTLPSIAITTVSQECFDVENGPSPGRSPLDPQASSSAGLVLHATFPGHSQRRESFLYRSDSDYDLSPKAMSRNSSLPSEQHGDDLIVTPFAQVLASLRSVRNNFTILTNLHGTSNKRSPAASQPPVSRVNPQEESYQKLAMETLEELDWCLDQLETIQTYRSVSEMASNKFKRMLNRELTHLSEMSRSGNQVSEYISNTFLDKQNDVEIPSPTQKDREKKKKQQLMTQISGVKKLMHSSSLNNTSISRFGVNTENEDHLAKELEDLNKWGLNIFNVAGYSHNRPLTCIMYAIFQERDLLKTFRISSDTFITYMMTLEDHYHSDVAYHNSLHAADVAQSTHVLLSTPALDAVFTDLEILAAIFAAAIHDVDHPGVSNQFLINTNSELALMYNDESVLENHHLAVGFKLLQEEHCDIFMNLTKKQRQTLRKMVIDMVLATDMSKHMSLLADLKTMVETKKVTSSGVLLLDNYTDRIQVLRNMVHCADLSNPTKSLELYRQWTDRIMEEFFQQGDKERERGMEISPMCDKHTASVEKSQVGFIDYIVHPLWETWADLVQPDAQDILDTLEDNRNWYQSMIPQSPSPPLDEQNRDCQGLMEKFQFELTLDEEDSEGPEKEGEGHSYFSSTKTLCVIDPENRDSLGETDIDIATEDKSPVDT
Sequence of Dual specificity protein kinase CLK4 (Homo sapiens) (Q9HAZ1 whole entry, looked up): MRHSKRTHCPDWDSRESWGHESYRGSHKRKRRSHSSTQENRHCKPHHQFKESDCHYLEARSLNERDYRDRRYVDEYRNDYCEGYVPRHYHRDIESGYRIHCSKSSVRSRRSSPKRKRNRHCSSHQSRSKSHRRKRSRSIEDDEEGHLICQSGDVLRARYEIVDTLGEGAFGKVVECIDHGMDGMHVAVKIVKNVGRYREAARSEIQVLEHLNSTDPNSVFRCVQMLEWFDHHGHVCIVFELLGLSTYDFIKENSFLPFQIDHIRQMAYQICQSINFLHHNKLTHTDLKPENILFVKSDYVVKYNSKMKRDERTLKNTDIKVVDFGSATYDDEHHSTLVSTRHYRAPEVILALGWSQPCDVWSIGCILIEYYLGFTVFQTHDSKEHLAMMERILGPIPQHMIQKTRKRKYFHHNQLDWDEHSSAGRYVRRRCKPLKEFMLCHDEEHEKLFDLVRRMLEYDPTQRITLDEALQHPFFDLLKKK
Sequence of Cytochrome P450 1A2 (Homo sapiens) (P05177 whole entry, looked up): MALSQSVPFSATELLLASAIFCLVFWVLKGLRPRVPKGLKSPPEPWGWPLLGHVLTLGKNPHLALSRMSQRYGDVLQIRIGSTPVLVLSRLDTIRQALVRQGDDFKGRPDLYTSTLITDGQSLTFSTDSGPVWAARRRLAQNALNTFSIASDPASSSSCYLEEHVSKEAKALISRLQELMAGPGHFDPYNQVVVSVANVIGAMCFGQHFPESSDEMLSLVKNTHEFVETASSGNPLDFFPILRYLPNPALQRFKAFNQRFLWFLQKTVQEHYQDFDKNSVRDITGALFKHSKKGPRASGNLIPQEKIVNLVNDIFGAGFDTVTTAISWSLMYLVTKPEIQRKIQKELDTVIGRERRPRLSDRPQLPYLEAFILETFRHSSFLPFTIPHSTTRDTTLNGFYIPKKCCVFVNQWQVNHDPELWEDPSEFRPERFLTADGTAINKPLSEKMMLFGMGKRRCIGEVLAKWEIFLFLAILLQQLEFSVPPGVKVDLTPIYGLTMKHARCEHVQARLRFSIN

In the case of `O=c1c(-c2ccccc2)nc2cnc(N3CCOCC3)nc2n1Cc1cccs1`, the Potency [1] was over 11.4 µM, the activity change, negative = inhibition [2] was 20.9% and the Potency [3] was 2.51 µM (active). It also gave an activity change, negative = inhibition [4] of 14.9%, an activity, negative = inhibition [5] of 20.6% and a Potency [6] of over 9.22 µM. For the same compound, the Potency [7] was over 46 µM, the Potency [8] was “inactive” and the Potency [9] was “inactive”. For the same compound, the Potency [10] was “inactive”, the Potency [11] was “inactive” and the Potency [12] was “inactive”. For the same compound, the outcome [13] was “inactive”.

For `COc1ncc2ncc(=O)n(C3CC3)c2n1`, the Potency [1] was over 11.4 µM, the activity change, negative = inhibition [2] was -1.23% and the Potency [3] was 10 µM (active). For the same compound, the activity change, negative = inhibition [4] was -8.58%, the activity, negative = inhibition [5] was 6.59% and the Potency [6] was over 9.22 µM. The Potency [7] was over 46 µM, the Potency [8] was “inactive” and the Potency [9] was 1.58 µM (active). For the same compound, the Potency [10] was “inactive”, the Potency [11] was “inactive” and the Potency [12] was “inactive”. For the same compound, the outcome [13] was “inactive”.

For `COc1ccc2[nH]cc(CCNc3cc(-c4ccc(C(=O)N(C)C)cc4)ncn3)c2c1`, the Potency [1] was over 11.4 µM, the activity change, negative = inhibition [2] was -10.4% and the Potency [3] was 20 µM (active). For the same compound, the activity change, negative = inhibition [4] was 0.0562%, the activity, negative = inhibition [5] was -10.6% and the Potency [6] was over 46 µM. For the same compound, the Potency [7] was over 46 µM, the Potency [8] was “inactive” and the Potency [9] was “inactive”. For the same compound, the Potency [14] was 6.31 µM (active), the Potency [15] was “inactive” and the Potency [10] was 10 µM (active). The Potency [11] was 10 µM (active), the Potency [12] was “inactive” and the outcome [13] was “inactive”.

With `COCCn1c(=O)c(-c2cccc(C#N)c2)nc2cnc(N3CCOCC3)nc21` the Potency [1] was over 11.4 µM, the activity change, negative = inhibition [2] was -16.2% and the Potency [3] was 10 µM (active). For the same compound, the activity change, negative = inhibition [4] was -8.26%, the activity, negative = inhibition [5] was 3.4% and the Potency [6] was over 9.22 µM. For the same compound, the Potency [7] was over 46 µM, the Potency [8] was “inactive” and the Potency [9] was “inactive”. The Potency [10] was “inactive”, the Potency [11] was “inactive” and the Potency [12] was “inactive”. The outcome [13] was “inactive”.

With `COc1cccc(-c2cc(NCc3cccnc3)ncn2)c1` the Potency [1] was over 11.4 µM, the activity change, negative = inhibition [2] was 12.8% and the Potency [3] was 0.631 µM (active). The activity change, negative = inhibition [4] was 0.0139%, the activity, negative = inhibition [5] was -7.08% and the Potency [6] was over 46 µM. The Potency [7] was over 46 µM, the Potency [8] was “inactive” and the Potency [9] was “inactive”. The Potency [14] was 3.98 µM (active), the Potency [15] was “inactive” and the Potency [10] was 14.1 µM (active). For the same compound, the Potency [11] was 14.1 µM (active), the Potency [12] was “inactive” and the outcome [13] was “inactive”.

In the case of `COCCn1c(=O)cnc2cnc(Oc3cccc(Cl)c3)nc21`, the Potency [1] was over 11.4 µM, the activity change, negative = inhibition [2] was 1.86% and the Potency [3] was 3.16 µM (active). The activity change, negative = inhibition [4] was 2.09%, the activity, negative = inhibition [5] was -13.2% and the Potency [6] was over 9.22 µM. For the same compound, the Potency [7] was over 46 µM, the Potency [8] was “inactive” and the Potency [9] was “inactive”. For the same compound, the Potency [15] was “inactive”, the Potency [10] was “inactive” and the Potency [11] was “inactive”. For the same compound, the Potency [12] was “inactive” and the outcome [13] was “inactive”.
